# Over roughly 110,000 compounds, “z-score” has its median near -0.1; the highest 2% begin near 2. Many of the other results were omitted from the sample, so the highest values are more common in it than they were. Active and inactive are the calls of the source.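 Rule for the calls: active = z-score in the third read window above 3 or below -3; inactive = the rest.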
# Biological target: Metabotropic glutamate receptor 8 (Rattus norvegicus) (UniProt P70579)
# Assay: rat mGluR8 modulators via GIRK flux, primary screen, cell-based, thallium flux, HTS (AID 488969)
# Conditions: HEK293 rat mGluR8, GIRK (G protein-gated inwardly rectifying potassium channel) thallium flux, FluoZin2; at 10 µM; stronger effect = higher value; submaximal glutamate (EC20) added with thallium
# Sequence of Metabotropic glutamate receptor 8 (Rattus norvegicus) (P70579 whole entry, looked up): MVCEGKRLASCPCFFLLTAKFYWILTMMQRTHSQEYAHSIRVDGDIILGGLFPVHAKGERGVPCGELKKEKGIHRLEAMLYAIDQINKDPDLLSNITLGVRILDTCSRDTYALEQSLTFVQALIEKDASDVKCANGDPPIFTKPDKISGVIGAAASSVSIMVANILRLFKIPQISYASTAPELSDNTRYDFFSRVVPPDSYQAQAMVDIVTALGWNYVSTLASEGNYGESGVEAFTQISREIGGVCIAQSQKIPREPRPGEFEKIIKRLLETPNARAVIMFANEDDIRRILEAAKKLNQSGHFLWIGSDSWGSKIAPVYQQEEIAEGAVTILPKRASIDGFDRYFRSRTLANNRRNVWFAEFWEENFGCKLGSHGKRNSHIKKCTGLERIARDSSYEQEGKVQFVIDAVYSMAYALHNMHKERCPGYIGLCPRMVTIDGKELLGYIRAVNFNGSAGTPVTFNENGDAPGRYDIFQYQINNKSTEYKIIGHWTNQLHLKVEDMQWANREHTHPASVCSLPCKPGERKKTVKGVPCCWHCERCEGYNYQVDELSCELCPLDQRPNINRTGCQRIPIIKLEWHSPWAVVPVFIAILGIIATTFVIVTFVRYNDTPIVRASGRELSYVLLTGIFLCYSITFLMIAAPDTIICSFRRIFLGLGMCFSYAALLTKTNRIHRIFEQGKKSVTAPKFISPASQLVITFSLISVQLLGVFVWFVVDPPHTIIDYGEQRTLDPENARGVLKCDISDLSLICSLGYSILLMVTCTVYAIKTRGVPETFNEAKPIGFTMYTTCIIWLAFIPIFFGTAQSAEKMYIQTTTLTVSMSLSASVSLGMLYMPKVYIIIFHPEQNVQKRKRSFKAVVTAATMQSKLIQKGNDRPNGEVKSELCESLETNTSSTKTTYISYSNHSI
row,SMILES,z-score
1,O=C(NC1CCCC1)c1cccc(NC(=O)c2ccco2)c1,0.253
2,CCOCCCNCC(=O)NC1(C)C2CCC(C2)C1(C)C (stereo not given),-0.581
3,CSc1nnc2n(Cc3ccccc3)c(=O)c3c4c(sc3n12)COC(C(C)C)C4 (stereo not given),-0.311
4,CC1Cc2ccccc2N1C(=O)Cc1cccs1 (stereo not given),-0.395
5,COc1ccc(NC(=O)CC(c2ccc(F)cc2)c2ccc(OC)cc2)cc1 (stereo not given),-0.576
6,COc1cc(-c2cc3nc(C)c(C)c(=O)n3[nH]2)cc(OC)c1OC,2.19
7,COc1ccc(NC(=O)C2CCN(C(=O)c3ccccc3)CC2)c(OC)c1,-1.36
8,CCOC(=O)C1C(=O)OC2(CCCCC2)C1C(=O)OCC (stereo not given),0.124
9,O=C(NNS(=O)(=O)c1ccc(F)c(Cl)c1)c1cccc(S(=O)(=O)N2CCOCC2)c1,-0.0447
10,O=c1cc(N2CCc3ccccc32)[nH]c(=O)n1-c1ccc(Br)cc1,-0.058
11,CC(=O)CCc1oc2ccc(NC(C)=O)cc2c1-c1ccc(C)o1,-0.484
12,O=C(CCc1ccccc1)N1CCN(c2ccccn2)CC1,-0.254
13,COc1ccc(CCn2c(=N)c(C(=O)NCc3ccco3)cc3c(=O)n4ccccc4nc32)cc1,0.369
14,CCOC(=O)C1CCN(CCC(=O)Nc2cccc(Cl)c2C)CC1,0.732
15,Cc1ccccc1NC(=O)c1csc2c1CCCC2,-0.435
16,CC1(C)CC(=O)C(C=Nc2ccccc2Sc2ccccc2)=C(O)C1,-0.747
17,CN(c1ccccc1C(=O)Nc1cccc(Cl)c1Cl)S(C)(=O)=O,0.0249
18,Cc1ccc(NC(=O)N2CCC(C(N)=O)CC2)cc1,0.0373
19,CCc1cc2c(NCc3ccco3)ncnc2s1,-0.444
20,Cc1occc1-c1nnc(SCC(=O)N(C)CCC#N)n1N,0.286
21,COc1ccccc1N(CN1CCCC1=O)C(=O)c1ccccc1F,-0.699
22,Cc1ccc(-n2c(SCC(=O)N3CC(=O)Nc4ccccc43)nc3ccccc3c2=O)cc1C,-0.183

row,SMILES,z-score
1,NC(=O)CSc1nc2cc([N+](=O)[O-])ccc2n1-c1cccc(C(F)(F)F)c1,0.159
2,FC(F)(F)c1cccc(NC(=S)NC2CCCC2)c1,1.26
3,O=c1c2cc(F)ccc2[nH]c(=S)n1CCCN1CCOCC1,3.11 (active)
4,CC(C)c1nc(-c2ccccc2)c(-c2ccccc2)[nH]1,-0.0702
5,CCCc1[nH]nc2c1C(c1ccc(OCCN3CCOCC3)c(OCC)c1)C(C#N)=C(N)O2 (stereo not given),-0.892
6,CCCCOc1ccc(NC(=O)C2CC=CCC2C(=O)O)cc1 (stereo not given),-0.0643
7,CCOC(=O)c1c(-c2ccccc2)oc2ccc(O)c(CN(C)C)c12,-0.204
8,CCCn1nnc(NC(=O)c2sc3ccccc3c2Cl)n1,0.0281
9,CCC1CCCCN1S(=O)(=O)c1ccc(C(=O)Nc2nnc(-c3ccccc3Cl)o2)cc1 (stereo not given),1.12
10,Cc1ccc(NC(=O)COC(=O)CNC(=O)c2cccc([N+](=O)[O-])c2)cc1S(=O)(=O)N1CCCCCC1,0.745
11,COc1cccc(C(=O)CSc2nnc(-c3cc(OC)cc(OC)c3)o2)c1,0.263
12,COC(=O)c1ccc(N2C(=O)CC(SCCN)C2=O)cc1 (stereo not given),-0.299
13,O=c1ccn(-c2cccc(C(F)(F)F)c2)nc1-c1ccn(-c2ccccc2)n1,-0.401
14,Cc1noc(/C=C/N(C)C)c1S(=O)(=O)N1CCCC(C(=O)NCc2ccc(Cl)cc2)C1 (stereo not given),-0.29
15,CCC(CC)C(=O)N1CCN(Cc2ccc3c(c2)OCO3)CC1,-0.17
16,COc1ccc(C2c3c(ccc4ccccc34)Oc3ncn4nc(Cc5ccc(OC)c(OC)c5)nc4c32)cc1 (stereo not given),-0.169
17,CCOC(=O)c1c(CN2CCN(CCO)CC2)n(C)c2cc(Br)c(OC)cc12,0.864
18,N=c1n(CCN2CCCCC2)c2ccccc2n1CC(O)COc1ccccc1 (stereo not given),1.11
19,Cc1cc(NC(=O)COc2ccc(Cl)cc2Cl)n(-c2ccccc2)n1,12.2 (active)
20,COC(=O)C(CC(C)C)NC(=O)c1ccc([N+](=O)[O-])c(C)c1 (stereo not given),2.9
21,CCN(CC)CCCn1c(=S)[nH]c2ccccc2c1=O,0.126
22,COC(=O)Nc1c(-c2ccccc2)nc2ccccn12,-0.126

row,SMILES,z-score
1,CN(C(=O)c1ccccn1)c1nnc(-c2ccccn2)s1,2.29
2,O=C(NC(=S)Nc1ccc(N2CCOCC2)cc1)c1cccc([N+](=O)[O-])c1,0.169
3,Cc1ccccc1Nc1nc2ccccc2s1,0.103
4,COc1cc(NC(=O)Cn2nnc(-c3ccncc3)n2)cc(OC)c1,0.284
5,O=C(COc1ccc2c(c1)CCC2)N1CCN(c2cccc(C(F)(F)F)c2)CC1,-0.0515
6,O=C(CSc1nnc2ccccn12)Nc1nsc(-c2ccccc2)n1,3.63 (active)
7,COC(=O)c1ccc(OC(=O)c2ccccc2F)cc1,0.198
8,CCOc1cc(C2C(C#N)=C(N)Oc3n[nH]c(C)c32)ccc1OCCN1CCOCC1 (stereo not given),-0.102
9,CCN(CC)S(=O)(=O)c1cc(C)c(C)cc1Br,0.329
10,CCn1cc(/C=N/NS(=O)(=O)c2ccc(C)cc2)c(C)n1,-0.045
11,COc1ccc(/C(C)=N/NC(=S)NCc2ccco2)cc1,4.34 (active)
12,C=CCn1c(=N)n(CC(O)COc2ccccc2OC)c2ccccc21 (stereo not given),1.12
13,COc1cc(C=O)c(Br)cc1OCc1ccc(C)cc1,-0.101
14,O=C(Nc1ccccn1)C12CC3CC(C1)CC(C(=O)Nc1ccccn1)(C3)C2,0.332
15,O=C(O)C1(NS(=O)(=O)c2ccc(Cl)cc2)CCCCC1,-0.168
16,COC(=O)c1ccc(CSc2nc3c(cnn3-c3ccccc3)c(=O)[nH]2)o1,-0.686
17,Clc1ccc(OCc2cc(-c3ccccc3)no2)c(Cl)c1,-0.0969
18,CCOc1ccc(NC(=O)NC23CC4CC(CC(C4)C2)C3)cc1,4.76 (active)
19,CCC(C)n1c(=S)[nH]c2c(sc3ccc([N+](=O)[O-])cc32)c1=O (stereo not given),9.11 (active)
20,Cc1[nH]c2ccccc2c1C(=O)CN1C(=O)NC2(CC(C)CC(C)(C)C2)C1=O (stereo not given),-0.266
21,C/C(=N\NC(=O)CNc1cccc(C)c1)c1ccc(Br)s1,0.0989
22,CCCCOC(=O)c1ccc(NC(=O)c2ccccc2OC)cc1,-0.0471

row,SMILES,z-score
1,Cc1ccc(-c2n[nH]c(=S)n2/N=C/c2ccc(C)s2)cc1,2.29
2,CN(C)S(=O)(=O)c1cccc(NC(=S)N/N=C/C(c2ccccc2)c2ccccc2)c1,0.384
3,COc1cc(/C=N/O)cc(Br)c1OCC(=O)NCc1ccccc1,0.215
4,CCC(=O)Nc1cccc(NC(=S)NC(=O)c2cccc(C)c2)c1,0.23
5,CCOC(=O)Cc1csc(NC(=S)NC(=O)C(C)(C)C)n1,1.73
6,O=c1c(CN2CCN(Cc3ccccc3)CC2)coc2ccc(Cl)cc12,-0.714
7,COc1cc(CNc2ccccc2SC)ccc1O,1.58
8,COc1ccc(C(=O)N/N=C/c2ccc3cccc(OCc4ccccc4)c3n2)cc1,3.81 (active)
9,CCC/C(O)=C1\C(=O)CC(c2ccccc2)CC1=NC (stereo not given),-0.23
10,CC(=O)CC1(O)C(=O)N(Cc2ccccc2)c2ccccc21 (stereo not given),0.034
11,O=C(CCCN1C(=O)C2CCCCN2C1=O)N1CCN(c2ccc([N+](=O)[O-])cc2)CC1 (stereo not given),0.169
12,NC(=S)N/N=C/c1ccc(-c2cc(Cl)ccc2Cl)o1,2.21
13,O=C(NCCCN1CCCCC1)c1ccc2c(=O)n(CCc3ccccc3)c(=O)[nH]c2c1,1.16
14,CCC1CCCCN1C(=S)NC(=O)c1ccc([N+](=O)[O-])cc1 (stereo not given),9.16 (active)
15,Cc1ccc(C(=O)Oc2ccc(Cl)c3cccnc23)cc1[N+](=O)[O-],0.387
16,O=C(NNC(=S)Nc1cccc2ccccc12)c1cccc(Br)c1,13.9 (active)
17,CCOC(=O)c1nnc2c(Br)c(-c3ccccc3)nn2c1C,-0.554
18,COc1ccc2cc(C(=O)Nc3ccccc3)sc(=O)c2c1OC,4.25 (active)
19,Brc1ccc(-c2csc(-c3ccncc3)n2)cc1,0.161
20,COc1cc2cc(C(N)=O)c(N)nc2cc1OC,-0.0702
21,C/C(CC(=O)Nc1cccc2c1CCCC2)=N\NC(=O)c1ccccc1N,2.22
22,Cc1cc(C(F)(F)F)nn1Cc1n[nH]c(=S)n1-c1cccc(Cl)c1,-0.0907

row,SMILES,z-score
1,CSc1ccccc1NC(=O)Nc1ccc(F)c(Cl)c1,-0.197
2,NC(=O)c1c(NC(=O)CSc2nc3c(c(C(F)(F)F)n2)CCc2ccccc2-3)sc2c1CCCC2,-0.123
3,CCOc1ccc(S(=O)(=O)N2CCN(Cc3ccccc3)CC2)c2cccnc12,0.939
4,O=C(CCc1nc(-c2ccc(Cl)cc2)no1)OCc1ccc(Br)cc1,-0.0119
5,CCOC(=O)c1c(NC(=S)Nc2cccc(C)c2)sc2c1CC(C)(C)SC2,0.0638
6,CC(C)(C)C(=O)Nc1ccc(-c2cn3ccsc3n2)cc1,-1.44
7,O=c1cc(CN2CCOCC2)nc(C2CC2)[nH]1,5.57 (active)
8,Cc1ccc(S(=O)(=O)N(C)Cc2cc3ccccc3[nH]c2=O)cc1,-0.0752
9,CC1=CC(C)(C)N(C(=O)CN2C(=O)c3ccccc3C2=O)c2ccc(C)cc21,0.455
10,O=C(NC(=S)Nc1nc2c(s1)CSc1ccccc1-2)c1ccccc1,0.384
11,Cc1ccc(NC2=NC(=S)N(CC#N)C23CCCCC3)cc1,3.98 (active)
12,CCCCOC(=O)n1c(=S)oc2cc(Cl)ccc21,-0.00789
13,CCOC(=O)c1c(CN2CCOCC2)n(-c2ccccc2)c2cc(Br)c(O)c(CN(C)C)c12,-0.781
14,Cc1c2cccn2cc[n+]1C,-0.16
15,O=C(c1cccs1)N1N=C(c2ccccc2)CC1c1ccccc1 (stereo not given),-0.101
16,CCN(CC)c1ncnc2c1cnn2C,-0.228
17,Cc1[nH]c2ccc(F)cc2c(=O)c1SC(F)(F)C(F)F,-1.3
18,COC(=O)c1[nH]c2ccccc2c1NC(=O)/C=C/c1ccc2c(c1)OCO2,0.563
19,CCN1CCN(C(=O)c2cc3sccc3n2CC(=O)c2ccccc2)CC1,-0.119
20,Cc1cccc(NC(=S)NN(Cc2ccccc2)c2ccccc2)c1C,-0.141
21,CC(C)C(NC(=O)c1ccccc1NC(=O)c1ccco1)C(=O)O (stereo not given),-0.744
22,Cc1cc(Cl)ccc1OCC(=O)NC(=S)Nc1ccccc1N1CCOCC1,0.195

# Reference: PubChem BioAssay AID488969 (Vanderbilt High Throughput Screening Facility, 2010)
